PAFAH1B3 FP inh: PAFAH1B3 enzyme inhibitors, primary screen, biochemical, fluorescence polarization, human; recombinant PAFAH1B3, FP-rhodamine probe; actives 0.28% (n = 340,000); AID 492972, 2010; Platelet-activating factor acetylhydrolase IB subunit alpha1 (Homo sapiens), Q15102; inhibition, % at 3.39 µM;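 active means inhibition above the screen-wide average of all tested compounds plus 3 SD, cut at about 25% in these data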;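 further: 0% = enzyme with DMSO only and 100% = wells lacking PAFAH1B3 protein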
PAFAH1B2 inh: PAFAH1B2 enzyme inhibitors, primary screen, biochemical, fluorescence polarization, human; recombinant PAFAH1B2, FP-rhodamine activity probe; inhibition, % at 3.39 µM; actives 1.2% (n = 340,000); AID 492953, 2010;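 active means inhibition above the mean of all tested compounds plus 3 SD, cut at about 24% in these data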;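 further: 0% = enzyme with DMSO and 100% = wells lacking PAFAH1B2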
Target sequence (P68402 whole entry, looked up): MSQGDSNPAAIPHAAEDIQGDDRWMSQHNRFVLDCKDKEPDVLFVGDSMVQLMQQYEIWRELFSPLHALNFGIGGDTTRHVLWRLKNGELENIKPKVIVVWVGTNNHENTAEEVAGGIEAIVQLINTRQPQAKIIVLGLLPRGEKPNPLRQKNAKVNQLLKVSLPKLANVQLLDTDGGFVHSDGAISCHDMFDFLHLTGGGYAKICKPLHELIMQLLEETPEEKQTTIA
PAFAH2 FP inh: PAFAH2 enzyme inhibitors, primary screen, biochemical, fluorescence polarization, human; inhibition, % at 3.39 µM; AID 492956, 2010; recombinant PAFAH2, FP-rhodamine activity probe; actives 0.99% (n = 340,000); Platelet-activating factor acetylhydrolase 2, cytoplasmic (Homo sapiens), Q99487;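 active means inhibition above the mean over all tested compounds plus 3 SD, cut at about 30% in these data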;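 further: inhibitors block probe labeling of enzyme so polarization drops; 0% = enzyme with DMSO and 100% = wells lacking PAFAH2 protein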
PP5 primary: PP5 phosphatase inhibitors, primary screen, biochemical, fluorescence. purified PP5c, OMFP substrate fluorescence. inhibition, % at 6.7 µM. actives 0.18% (n = 320,000);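 active means inhibition above the campaign's mean inhibition across all tested compounds plus 3 SD, cut at about 9.5% in these data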;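 further: 0% = DMSO only and 100% = 100 µM cantharidin control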
pPAFAH FP inh: pPAFAH enzyme inhibitors, primary screen, biochemical, fluorescence polarization, human | recombinant pPAFAH, FP-rhodamine probe fluorescence polarization | AID 463082, 2010 | inhibition, % at 3.39 µM | actives 1.5% (n = 330,000) | Platelet-activating factor acetylhydrolase (Homo sapiens), Q13093;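 active means inhibition above the mean inhibition across the screen plus 3 SD, cut at about 25% in these data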;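 further: inhibitors block binding of the rhodamine activity-based probe so polarization drops; 0% = enzyme with DMSO and 100% = wells lacking pPAFAH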
Target sequence (Q13093 whole entry, looked up): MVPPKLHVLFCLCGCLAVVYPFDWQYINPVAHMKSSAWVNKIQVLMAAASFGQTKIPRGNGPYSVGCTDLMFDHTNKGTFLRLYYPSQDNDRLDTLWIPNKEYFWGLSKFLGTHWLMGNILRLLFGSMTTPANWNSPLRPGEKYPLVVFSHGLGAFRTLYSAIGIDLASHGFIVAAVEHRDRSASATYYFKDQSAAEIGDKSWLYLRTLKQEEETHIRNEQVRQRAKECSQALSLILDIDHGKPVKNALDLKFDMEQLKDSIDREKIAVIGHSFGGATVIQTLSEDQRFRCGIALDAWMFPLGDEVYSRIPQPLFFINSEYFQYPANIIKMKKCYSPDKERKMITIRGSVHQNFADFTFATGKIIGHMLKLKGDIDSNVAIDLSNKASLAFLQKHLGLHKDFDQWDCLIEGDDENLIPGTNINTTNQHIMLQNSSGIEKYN
PP1 counter: PP1-alpha phosphatase inhibitors, primary screen, counter-screen for PP5 inhibitor project, biochemical, fluorescence, OMFP substrate, single point; inhibition, % at 6.7 µM; actives 0.9% (n = 320,000); Serine/threonine-protein phosphatase PP1-alpha catalytic subunit (Homo sapiens), P62136; purified PP1alpha;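 active means inhibition above the mean inhibition of all tested compounds plus 3 SD, computed separately for each screening campaign, cut at about 15% in these data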
PP5 inh confirm: PP5 phosphatase inhibitors, confirmation, biochemical, fluorescence, human | Purified PP5, fluorogenic phosphatase substrate | actives 22% (n = 460) | shares compounds with PP5 primary | AID 2331, 2010 | inhibition, % at 6.7 µM; in the data active means inhibition above about 9.5%
PP1 counter 3x: PP1 phosphatase inhibitors, counter-screen for PP5 inhibitor project, biochemical, fluorescence, triplicate | inhibition, % at 6.7 µM | shares compounds with PP5 primary | actives 4% (n = 460) | PP1 enzyme, fluorescent phosphatase substrate; in the data active means inhibition above about 16%
An asterisk follows results filed as active; · = no result shown. An excerpt weighted towards active compounds, which were near 3.4% of everything screened.

SMILES | PAFAH1B3 FP inh | PAFAH1B2 inh | PAFAH2 FP inh | PP5 primary | pPAFAH FP inh | PP1 counter | PP5 inh confirm | PP1 counter 3x
O=c1c2ccc(Cl)cc2[nH]c(=S)n1Cc1cccnc1 | 8.3 | 0.1 | -2.4 | 11.1* | -6.1 | -2.7 | -4.4 | -3.3
CCOC(=O)c1c(NC(=O)C2C3CCC(O3)C2C(=O)O)sc2c1CCC(CC)C2 (configuration not stated) | 7.8 | 5.5 | 7.1 | 14.2* | 6.4 | 8.0 | 2.3 | 4.2
Cc1oc2ccc(OCc3ccc(F)cc3)cc2c1C(=O)O | -4.4 | 24.5* | -1.6 | -0.2 | -2.1 | 4.2 | · | ·
CC(=O)c1ccc(-c2ccc(C(=O)Nc3nc(C)c(C(C)=O)s3)o2)cc1 | -1.8 | -3.9 | 7.2 | 0.7 | -0.9 | 5.9 | · | ·
Oc1c(Br)cc(/C=N/n2c(-c3ccccc3)n[nH]c2=S)cc1Br | 3.5 | -1.7 | 8.9 | · | · | · | · | ·
CCCSc1nc(N)nc2c1ncn2C1OC(CO)C(O)C1O (configuration not stated) | 2.5 | -1.0 | 5.7 | · | · | · | · | ·
CCOc1ccc(-c2n[nH]c(C)c2Oc2ccccc2OC)c(O)c1 | 13.6 | -5.6 | 1.5 | 10.7* | 10.7 | 4.2 | 6.0 | 4.3
c1ccc2c(c1)CCN(c1nc(CN3CCOCC3)nc3sc4c(c13)CCCC4)C2 | 3.6 | 2.7 | 4.4 | 4.0 | 31.8* | 9.0 | · | ·
Cc1ccc(S(=O)(=O)Nc2ccc(C(=O)Nc3ccncc3)cc2)cc1 | 5.4 | 5.5 | -12.9 | 2.0 | 1.4 | -0.5 | · | ·
CC1=NN(c2ccccc2)C(=O)/C1=C/C=C/C=C/N(C)C | -38.9 | -28.5 | -52.7 | 10.4* | 9.2 | 3.4 | 13.9* | 12.1
Cc1cc(NC(=O)CSc2ncnc3sc(C)c(C)c23)no1 | 8.8 | -0.3 | 2.6 | 2.0 | -6.0 | -5.1 | · | ·
Cn1c(=O)c(C(=O)COC(=O)c2cc(C3CC3)nc3ccccc23)c(N)n(Cc2ccccc2)c1=O | · | · | · | 5.4 | -15.0 | 13.6 | · | ·
Cc1c(Cl)cccc1NC(=O)CSc1nnnn1C | 9.9 | 4.7 | 14.3 | · | 1.2 | · | · | ·
O=C(Cc1ccc(S(=O)(=O)N2CCOCC2)s1)Nc1cc(C(F)(F)F)cc(C(F)(F)F)c1 | -2.7 | -6.2 | -10.4 | 9.7* | -5.5 | 6.7 | 13.2* | 8.6
Nc1nc(SCC(=O)N2CCCC2)[nH]c(=O)c1-c1ccccc1 | 1.9 | -3.1 | -3.5 | -0.6 | 3.7 | -2.8 | · | ·
O=C(COC(=O)/C=C/c1ccccc1)Nc1ccc(Cl)cn1 | 2.9 | 3.6 | 28.6 | 0.5 | 3.4 | 3.0 | · | ·
Cc1nc(-c2cccc(S(=O)(=O)N3CCOCC3)c2)cs1 | 3.8 | 5.9 | -0.3 | 1.7 | 1.9 | -1.6 | · | ·
CC(C)CCNC(=O)CCn1c(=S)oc2ccccc21 | -4.9 | -3.8 | 3.9 | -1.4 | -0.5 | -0.2 | · | ·
Cc1cc(NS(=O)(=O)c2ccc(Nc3nc(-c4ccc(C)c(C)c4)cs3)cc2)no1 | -1.9 | 8.2 | 24.8 | 10.8* | 34.3* | 3.7 | 5.4 | 9.1
O=C(c1ccccc1)N1CCN(c2ccc([N+](=O)[O-])cc2-n2cccc2)CC1 | 0.8 | -0.6 | 0.2 | 1.8 | 8.5 | -2.8 | · | ·
CCC(=O)c1ccc(OC)c(OC)c1OCc1ccccc1 | 8.7 | -0.9 | 2.1 | · | · | · | · | ·
CC(NC(=O)COC(=O)c1cc(Cl)ccc1O)C1CC2CCC1C2 (configuration not stated) | 3.6 | 26.5* | 28.8 | 3.3 | 7.2 | 0.8 | · | ·
COc1cccc(C2C(C(=O)c3ccc(C)o3)=C(O)C(=O)N2c2cc(C)on2)c1 (configuration not stated) | 3.9 | -1.9 | 13.1 | -0.2 | 5.3 | 3.2 | · | ·
O=[N+]([O-])c1cccc(S(=O)(=O)[N-]c2nc3ccccc3nc2-n2cc[n+](Cc3ccccc3)c2)c1 | 7.5 | 5.2 | 3.5 | 12.6* | 4.6 | 4.8 | -1.5 | 1.7
COc1ccc(/C=C2\SC(=O)N(CCCC(=O)Nc3cc(Cl)ccc3C(=O)O)C2=O)cc1 | 2.4 | 37.7* | 3.3 | · | -4.0 | · | · | ·
SMILES | PAFAH1B3 FP inh | PAFAH1B2 inh | PAFAH2 FP inh | PP5 primary | pPAFAH FP inh | PP1 counter | PP5 inh confirm | PP1 counter 3x
COc1ccccc1CC(=O)O/N=C(\N)Cc1cccc2ccccc12 | -4.0 | 2.6 | 34.5* | 12.0* | -0.6 | 5.2 | -1.9 | -2.8
CC1=CC(C)(C)NC(=S)N1c1ccc(N(C)C)cc1 | 7.3 | 4.1 | 11.0 | · | · | · | · | ·
Nc1ncc(Br)cc1S(=O)(=O)Nc1cc(C(F)(F)F)cc(C(F)(F)F)c1 | 6.1 | 26.0* | 3.0 | 9.6* | 12.7 | 7.8 | 5.1 | 11.9
Cc1ccc(OCCn2cc(/C=N/NC(=O)c3ccncc3)c3ccccc32)cc1 | 19.9 | 5.4 | -15.7 | 9.9* | 23.3 | 8.1 | 0.9 | 2.9
CN1C[C@@H]2[C@@H]3C(=O)N(Cc4ccccc4)C(=O)[C@@H]3[C@](Cc3ccccc3)(C1=O)N2C(=O)c1ccc(Br)cc1 | 4.1 | 2.8 | 0.6 | · | · | · | · | ·
C=C(C)COc1ccc(-c2n[nH]c(C)c2Oc2ccccc2OC)c(O)c1 | 7.9 | 0.8 | 1.1 | 4.2 | 12.6 | 1.0 | · | ·
C/C(=N/NC(=O)CNC(=O)CCc1ccccc1)c1ccc(Cl)cc1 | -3.6 | 4.9 | 4.1 | 3.7 | -1.8 | 0.8 | · | ·
COCC(=O)N(Cc1cc2cccc(C)c2[nH]c1=O)c1ccccc1 | 3.6 | -0.8 | 5.2 | 10.0* | -0.3 | -3.0 | -1.9 | -2.9
CC(C)(C)c1ccc(OCC(O)CN2CCOCC2)cc1 (configuration not stated) | 6.9 | 2.6 | -1.3 | 1.2 | 4.4 | -2.7 | · | ·
COC/C=C/C1=CC2=CC(=O)C(C)(OC(=O)c3cnc4ccccc4n3)C(=O)C2=CN1C(CO)CO (configuration not stated) | 9.0 | 1.0 | -5.9 | 2.1 | 7.6 | -3.2 | · | ·
CCOC(=O)c1c(C)[nH]c(C)c1C(=O)COC(=O)/C=C/c1cccc(F)c1 | 5.2 | -2.5 | 1.6 | 2.8 | 2.1 | -0.5 | · | ·
Cc1cccc2c1ncc1c(=O)n(-c3ccccc3)[nH]c12 | 8.7 | 0.7 | 2.9 | 3.2 | 5.0 | 1.7 | · | ·
CC(=O)C1=C(c2ccc(Br)cc2)C(=O)c2ccccc2C1=O | -4.2 | 2.0 | 10.3 | 11.1* | 13.6 | 7.7 | 10.4* | 4.7

High-throughput results (PubChem BioAssay)
